Where a name gives a salt, the structure may show the parent alone. ± gives the standard deviation of the averaged measurements.
Assays:
[1] = tested on: Saccharomyces cerevisiae BY4741 SeMeCo community; assay: mean cell size (pixel area) (pixels); higher = larger cells; details: 10 µM; 24 h; SM minimal medium
How it was run: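 A Saccharomyces cerevisiae BY4741 community carrying four plasmids, each with a fluorescent marker and each complementing one auxotrophy, was exposed for 24 h to drug at a final 10 µM in SM medium in acoustically predosed 384-well plates. The overnight preculture (OD600 = 1.0) was diluted to OD600 = 0.3 before 70 µl was added per well. Cells were then fixed with paraformaldehyde, imaged by automated confocal microscopy and analysed in Harmony to derive mean cell pixel area per well, averaged over 3 replicates. Same SeMeCo high-content imaging drug screen: Selleck FDA-approved drugs at 10 µM, 24 h in SM medium, 384-well plates, 3 replicates.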

[2] = tested on: Saccharomyces cerevisiae BY4741 SeMeCo community; assay: z-score of prototroph abundance vs DMSO median; higher = larger share of this subpopulation than in DMSO controls; details: 10 µM; 24 h; SM minimal medium; subpopulation (auxotrophy): Prototroph
How it was run: (§1)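 A Saccharomyces cerevisiae BY4741 community carried four plasmids, each restoring one auxotrophy and encoding a distinct fluorescent protein. It was pre-grown overnight to OD600 1.0, diluted to 0.3, and 70 µl was added to 384-well plates acoustically predosed with library drugs (10 µM final), then grown 24 h in minimal SM medium. Cells were paraformaldehyde-fixed and imaged by automated confocal microscopy, with single-auxotroph fluorescent strains setting thresholds and autofluorescence correction. Each subpopulation's abundance was scored as a z-score against the vehicle-well median.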

[3] = tested on: Saccharomyces cerevisiae BY4741 SeMeCo community; assay: z-score of subpopulation abundance vs DMSO median, subpopulation auxotrophic for M; higher = larger share of this subpopulation than in DMSO controls; details: 10 µM; 24 h; SM minimal medium; subpopulation (auxotrophy): M
How it was run: as §1

[4] = tested on: Saccharomyces cerevisiae BY4741 SeMeCo community; assay: z-score of subpopulation abundance vs DMSO median, subpopulation auxotrophic for L; higher = larger share of this subpopulation than in DMSO controls; details: 10 µM; 24 h; SM minimal medium; subpopulation (auxotrophy): L
How it was run: as §1

[5] = tested on: Saccharomyces cerevisiae BY4741 SeMeCo community; assay: z-score of subpopulation abundance vs DMSO median, subpopulation auxotrophic for U; higher = larger share of this subpopulation than in DMSO controls; details: 10 µM; 24 h; SM minimal medium; subpopulation (auxotrophy): U
How it was run: as §1

[6] = tested on: Saccharomyces cerevisiae BY4741 SeMeCo community; assay: z-score of subpopulation abundance vs DMSO median, subpopulation auxotrophic for H; higher = larger share of this subpopulation than in DMSO controls; details: 10 µM; 24 h; SM minimal medium; subpopulation (auxotrophy): H
How it was run: as §1

[7] = tested on: Saccharomyces cerevisiae BY4741 SeMeCo community; assay: z-score of subpopulation abundance vs DMSO median, subpopulation auxotrophic for LU; higher = larger share of this subpopulation than in DMSO controls; details: 10 µM; 24 h; SM minimal medium; subpopulation (auxotrophy): LU
How it was run: as §1

[8] = tested on: Saccharomyces cerevisiae BY4741 SeMeCo community; assay: z-score of subpopulation abundance vs DMSO median, subpopulation auxotrophic for LM; higher = larger share of this subpopulation than in DMSO controls; details: 10 µM; 24 h; SM minimal medium; subpopulation (auxotrophy): LM
How it was run: as §1

[9] = tested on: Saccharomyces cerevisiae BY4741 SeMeCo community; assay: z-score of subpopulation abundance vs DMSO median, subpopulation auxotrophic for HM; higher = larger share of this subpopulation than in DMSO controls; details: 10 µM; 24 h; SM minimal medium; subpopulation (auxotrophy): HM
How it was run: as §1

[10] = tested on: Saccharomyces cerevisiae BY4741 SeMeCo community; assay: z-score of subpopulation abundance vs DMSO median, subpopulation auxotrophic for HU; higher = larger share of this subpopulation than in DMSO controls; details: 10 µM; 24 h; SM minimal medium; subpopulation (auxotrophy): HU
How it was run: as §1

[11] = tested on: Saccharomyces cerevisiae BY4741 SeMeCo community; assay: z-score of subpopulation abundance vs DMSO median, subpopulation auxotrophic for UM; higher = larger share of this subpopulation than in DMSO controls; details: 10 µM; 24 h; SM minimal medium; subpopulation (auxotrophy): UM
How it was run: as §1

[12] = tested on: Saccharomyces cerevisiae BY4741 SeMeCo community; assay: z-score of subpopulation abundance vs DMSO median, subpopulation auxotrophic for HL; higher = larger share of this subpopulation than in DMSO controls; details: 10 µM; 24 h; SM minimal medium; subpopulation (auxotrophy): HL
How it was run: as §1

[13] = tested on: Saccharomyces cerevisiae BY4741 SeMeCo community; assay: z-score of subpopulation abundance vs DMSO median, subpopulation auxotrophic for HLU; higher = larger share of this subpopulation than in DMSO controls; details: 10 µM; 24 h; SM minimal medium; subpopulation (auxotrophy): HLU
How it was run: as §1

[14] = tested on: Saccharomyces cerevisiae BY4741 SeMeCo community; assay: z-score of subpopulation abundance vs DMSO median, subpopulation auxotrophic for HLM; higher = larger share of this subpopulation than in DMSO controls; details: 10 µM; 24 h; SM minimal medium; subpopulation (auxotrophy): HLM
How it was run: as §1

[15] = tested on: Saccharomyces cerevisiae BY4741 SeMeCo community; assay: z-score of subpopulation abundance vs DMSO median, subpopulation auxotrophic for HUM; higher = larger share of this subpopulation than in DMSO controls; details: 10 µM; 24 h; SM minimal medium; subpopulation (auxotrophy): HUM
How it was run: as §1

[16] = tested on: Saccharomyces cerevisiae BY4741 SeMeCo community; assay: z-score of subpopulation abundance vs DMSO median, subpopulation auxotrophic for LUM; higher = larger share of this subpopulation than in DMSO controls; details: 10 µM; 24 h; SM minimal medium; subpopulation (auxotrophy): LUM
How it was run: as §1

[17] = tested on: Saccharomyces cerevisiae BY4741 SeMeCo community; assay: z-score of subpopulation abundance vs DMSO median, subpopulation auxotrophic for HLUM; higher = larger share of this subpopulation than in DMSO controls; details: 10 µM; 24 h; SM minimal medium; subpopulation (auxotrophy): HLUM
How it was run: as §1

Structure (SMILES)	mean cell size [1]	z-score of prototroph abundance [2]	z-score of subpopulation abundance [3]	z-score of subpopulation abundance [4]	z-score of subpopulation abundance [5]	z-score of subpopulation abundance [6]	z-score of subpopulation abundance [7]	z-score of subpopulation abundance [8]	z-score of subpopulation abundance [9]	z-score of subpopulation abundance [10]	z-score of subpopulation abundance [11]	z-score of subpopulation abundance [12]	z-score of subpopulation abundance [13]	z-score of subpopulation abundance [14]	z-score of subpopulation abundance [15]	z-score of subpopulation abundance [16]	z-score of subpopulation abundance [17]
COc1ccccc1OCC(O)CN1CCN(CC(=O)Nc2c(C)cccc2C)CC1 (stereo not drawn) [Ranolazine 2HCl]	12.35 ± 0.013	0.5	-0.08	0.24	-0.29	0.04	0.35	-0.74	-0.18	-0.09	-0.16	0.26	-0.68	-0.72	-0.12	-0.47	
CCC[S+]([O-])c1ccc2[nH]c(NC(=O)OC)nc2c1 (stereo not drawn) [Albendazole Oxide]	12.4 ± 0.35	0.33	-0.33	-0.98	0.49	-0.72	-0.51	-0.25	0.14	-0.21	0.18		-0.31	-0.85	0.36	-0.65	
CCCCc1oc2ccc(NS(C)(=O)=O)cc2c1C(=O)c1ccc(OCCCN(CCCC)CCCC)cc1 [Dronedarone HCl]	12.24 ± 0.057	-0.15	-0.05	0.34	-0.45	1.17	0.61	0.28		0.78		1.2	2.17	1.9	-0.2	0.59	0
CCCc1nn(C)c2c(=O)[nH]c(-c3cc(S(=O)(=O)N4CCN(C)CC4)ccc3OCC)nc12 [Sildenafil Citrate]	12.4 ± 0.22	0.12	0.03	-0.61	0.43	-0.22	0.51	-0.26	0.01	-0.23	0.49	-0.89	0.14	-0.32	-0.06		
CC[C@@H]([C@H](C)O)n1ncn(-c2ccc(N3CCN(c4ccc(OC[C@@H]5CO[C@@](Cn6cncn6)(c6ccc(F)cc6F)C5)cc4)CC3)cc2)c1=O [Posaconazole]	12.34 ± 0.068	-11.6	-1.66	-0.49	0.25	16.6	3.33		11.5	16.4			14.4	14.9	11.8		12.3
COc1ccc([C@@H]2Sc3ccccc3N(CCN(C)C)C(=O)[C@@H]2OC(C)=O)cc1 [Diltiazem HCl]	12.5 ± 0.27	0.76	-0.12	0.4	-0.19	-0.4	-0.4		-0.74	-0.1	-0.21		0.03	-0.37	-0.36		-0.3
Cc1cc(/C=C/c2ccc3cc(N(C)C)ccc3[n+]2C)c(C)n1-c1ccccc1 [pyrvinium]	12.38 ± 0.085	0.55	0.61	-1.29	0.84	-3.04	0.05	-0.19		-0.67	1.08	-1.44	-0.46	-0.3	-0.73	-0.14	
CC(=O)Oc1ccc(C(=C2CCCCC2)c2ccc(OC(C)=O)cc2)cc1 [Cyclofenil]	12.3 ± 0.17	0.79	-1.19	-0.27		-0.22	-0.48	-1.03		-0.3		0.25	-0.23	0.41	-0.46	-0.06	-0.2
O=c1ccc2cc(O)c(O)cc2o1 [Esculetin]	12.7 ± 0.16		5.32	1.75	-7.81	3.92	-7.32		3.75	-7.17	-8.53	2.44	-3.44	1.67	-4.69	-3.61	-0.38
Nc1c(CC(=O)O)cccc1C(=O)c1ccccc1 [Amfenac Sodium Monohydrate]	12.78 ± 0.078	0.49	0.25	-0.33	0.11	-0.38	-0.63		1.16	-0.95	-0.16	-0.27	0.63	2.36	0.74	-0.56	0.57
CC(C)COc1ccc(CNC(=O)N(Cc2ccc(F)cc2)C2CCN(C)CC2)cc1 [Pimavanserin]	12.4 ± 0.25	-0.05	1.1	-1.18	0.22	-0.39	0.32		-0.22	1.4		0.41	-0.54	0.27	-0.82	-0.56	-0.3
O=C(Nc1ccc(Oc2ccc(Cl)cc2)c(Cl)c1)c1cc(I)cc(I)c1O [Rafoxanide]	12.2 ± 0.19	0.24	-0.29	1.02	-1.44	1.91	-0.7	0.2			-0.89	1.29	-0.3	0.01	0.54	-0.08	
Nc1ccc2cc3ccc(N)cc3nc2c1 [Proflavine]	12.11 ± 0.034		2.16	-7.48	-7.03	4.14	-7.09		2.14	-6.17	-7.18	-3.92	-4.19	-2.42	-4.57	-4.39	-1.99
CC(=O)OC(C)C[N+](C)(C)C (stereo not drawn) [Methacholine chloride]	12.5 ± 0.13		0	0.65	0.32	0.16	1.46	0.88			0.68		0.55	0.76	0.26	0.92	0.95
Cn1c(=O)c2c(ncn2CC(O)CO)n(C)c1=O (stereo not drawn) [Dyphylline]	12.55 ± 0.12	1.12	-1.07	-0.69	0.26	-0.64	-0.11		-0.97	-0.83			-0.29	-0.91	-1.32		-0.64

Source: the supplement of paper PMC8975748
